Screening data as filed in PubChem BioAssay.
The list is not random: actives were taken first. Their share in the collection is about 3.2%.
BRCA1 expr act = qHTS Assay to Identify Small Molecule Activators of BRCA1 Expression | MCF7-BRCA1-FFLuc reporter, luminescence, 48 h; response scale: scaled: vehicle 0%, 10 µM genistein 100% | Potency, µM (top dose mostly 46.1 µM), hits mostly activators | hit rate 1.1% among 380,000 | AID 624202, 2012; also: nearly all actives have a fitted effect of over 80% in size
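Luminescence from a BRCA1-driven firefly luciferase in MCF7 cells was the read-out, taken 15 min after substrate addition following 48 h compound exposure at 37 °C. Data were normalized to a 10 microM genistein control and DMSO vehicle.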
p53 reactivator = qHTS assay for re-activators of p53 using a Luc reporter; H1299 p53-A138V BP100-luciferase reporter, luminescence, 24 h; Potency, µM (titrated, usually from 92.2 µM), actives largely listed as activators; hit rate 0.063% among 320,000; also: nearly all actives have a fitted effect of over 45% in size
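p53-null H1299 cells stably carrying temperature-sensitive p53-A138V and a BP100-luciferase reporter were pinned with compounds (4-point, 1:5 series) and held 24 hrs at 37 deg C. Luminescence was read 10 min after detection reagent.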
A549 tox = Nrf2 qHTS screen for inhibitors: counterscreen for cytotoxicity. AID 504648, 2011. Potency, µM (series often up to 46 µM), hits mostly inhibitors. A549 ARE-Fluc cells, CellTiter-Fluor viability, 18-24 h. hit rate 0.16% among 390,000
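A549 ARE-Fluc cells in 5% FBS OPTI-MEM, 5000 cells/well, rested 2 h then exposed to compounds in concentration-response for 18-24 h at 37 °C. Viability by CellTiter-Fluor fluorescence (Ex 405/Em 525) after 30 min; luciferase luminescence (BugLite, 15 min, RT) read afterwards.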
Nrf2 ARE act = qHTS of Nrf2 Activators; hit rate 0.31% among 410,000; AREc32 ARE-luciferase reporter (MCF7-derived line), luminescence, 24 h; Potency, µM (series often up to 46.1 µM), most hits filed as activators; also: nearly all actives have a fitted effect of over 65% in size
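AREc32 cells carrying an ARE-driven firefly luciferase, 1000 cells/well in OPTI-MEM with 5% FBS, dosed after overnight attachment and incubated 24 hr at 37 deg C. Steady-Glo luminescence read after 30 min at RT.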
Nrf2 block = Nrf2 qHTS screen for inhibitors; A549 ARE-Fluc reporter, luciferase luminescence, 18-24 h; Potency, µM (highest dose often 46 µM), usual class: inhibitors; hit rate 2.1% among 360,000; AID 504444, 2011; also: nearly all actives have a fitted effect of over 60% in size
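Two sequential reads on A549 ARE_Fluc cells exposed to compound for 18-24 h: a CellTiter-Fluor fluorescence read for viability, then a luciferase luminescence read for Nrf2/ARE activity.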
IL-2 act = qHTS of IL-2 Activators | hit rate 0.065% among 360,000 | activation, % (series mostly up to about 46 µM) | IL-2 activation reporter assay, cell-based qHTS; stimulated with anti-CD3/CD4/CD28 beads; in transgenic mouse T cells | AID 652025, 2013; in the data active = activation above about 50%; inconclusive = mostly about 30% to 49%
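Using fluorescent plate cytometry, EGFP and DsRed are detected in transgenic mouse T cells stimulated 18 h at 37 degrees C with antibody-coated beads after 60 min compound pretreatment.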
Of the large screens only hits and unclear results are named; the others gave an inactive call. Unless noted, calls follow the shape of the dose curve; as a rule, active = well fitted curve in the direction sought with a large enough effect; inconclusive = small, poorly fitted or top-dose-only effect, or another doubt; inactive = no such curve, though single readings can be large; an effect the other way counts as inactive or inconclusive.

CCN(C(=O)CSc1nc(-c2ccccc2)no1)c1cccc(C)c1	none (no result: BRCA1 expr act, p53 reactivator, IL-2 act)
Cc1cc(Br)ccc1OCC(=O)N(Cc1nc(-c2ccccc2)no1)C(C)C	Nrf2 block 18µM
COc1cccc(C(=O)COc2ccc3c(C)c(Cc4ccccc4)c(=O)oc3c2)c1	none
Cc1ccc(S(=O)(=O)N2CCN(c3ccnc(-c4cccs4)n3)CC2)cc1	Nrf2 block 15µM (no result: p53 reactivator, Nrf2 ARE act, IL-2 act)
O=[N+]([O-])c1ccccc1N/N=C\c1ccccc1Cl	BRCA1 expr act 2.5µM, Nrf2 ARE act 10µM, Nrf2 block inconclusive
COc1cc(/C=C2\SC(=Nc3ccccc3)N(Cc3ccco3)C2=O)ccc1OC(C)C(=O)O (configuration not stated)	A549 tox inconclusive
COc1cc2c(cc1OC)CN(C(=O)c1ccc([N+](=O)[O-])o1)CC2	p53 reactivator inconclusive, A549 tox inconclusive, Nrf2 ARE act 13µM
O=C(Nc1cccc(O)c1)c1ccc([N+](=O)[O-])cc1Cl	BRCA1 expr act 5µM, p53 reactivator inconclusive
COc1ccc(Nc2nc3nonc3nc2N2CCCCC2)cc1	Nrf2 block 26µM
Cc1cc2c(n1-c1ccc(C(=O)NCCc3ccc(Cl)cc3)cc1)CCCC2	none (no result: BRCA1 expr act, p53 reactivator, IL-2 act)
CCOC(=O)c1cc(S(=O)(=O)N2CCN(c3ccc(F)cc3)CC2)[nH]n1	none (no result: BRCA1 expr act, p53 reactivator, Nrf2 block, IL-2 act)
O=S(=O)(NC1CCCC1)c1ccc(S(=O)(=O)N(Cc2cccs2)CC2CCCO2)cc1 (configuration not stated)	Nrf2 block 18µM
Cc1cccc(C(=O)N2CCc3cc(-c4nc(NC(=O)Cn5nnc6ccccc6c5=O)sc4C)ccc32)c1	none (no result: BRCA1 expr act, A549 tox, Nrf2 ARE act, Nrf2 block, IL-2 act)
Clc1cccc(N2CCN(c3ncnc4c3nc3n4CCCCC3)CC2)c1	A549 tox inconclusive, Nrf2 block 13µM (no result: p53 reactivator, IL-2 act)
CCOC(=O)c1c(C)nc2sc3c(=O)n(-c4ccc(C(C)=O)cc4)nnc3c2c1-c1ccc(Cl)cc1	A549 tox inconclusive, Nrf2 block 18µM
Cc1ccc(NS(=O)(=O)c2cc3c(cc2N(C)C)NC(=O)CC3)cc1C	none (no result: BRCA1 expr act, p53 reactivator, Nrf2 ARE act, IL-2 act)
O=C(Cn1cnc2ccccc21)Nc1ccc2c(c1)OCCCO2	p53 reactivator inconclusive, Nrf2 block 13µM
Cc1cc(NC(=O)c2ccc(NC(=O)C3CCCO3)cc2)ccc1Br (configuration not stated)	BRCA1 expr act 1.1µM, p53 reactivator inconclusive
CC(C)(C)OC(=O)N1CCC(c2c(C(=O)NC3CCCCC3)cnn2-c2ccc(F)cc2F)CC1	none (no result: BRCA1 expr act, p53 reactivator, IL-2 act)
CCc1ccc(CNc2ccc3c(c2)ncn3CC)cc1	BRCA1 expr act 6.3µM, p53 reactivator inconclusive, Nrf2 block inconclusive
O=C1c2ccccc2C(=O)c2[nH]c(=O)[nH]c21	A549 tox 15µM, Nrf2 block 21µM
NC(=O)COC(=O)c1cc(-c2ccco2)nc2ccccc12	Nrf2 ARE act 3.5µM
Cc1ccc(-n2ncc(C(=O)N3CCCCC3)c2C2CCN(C(=O)OC(C)(C)C)CC2)c(C)c1	none (no result: BRCA1 expr act, p53 reactivator, IL-2 act)
Cc1ccc(O)c(NC(=S)NC(=O)/C=C/c2ccccc2)c1	Nrf2 ARE act 11µM
Cc1nc2ccccc2n1CCOc1ccc(F)cc1	Nrf2 block 21µM
Cc1ccc(NC(=O)c2cc(=O)c3ccccc3o2)cc1S(=O)(=O)N1CCOCC1	Nrf2 block inconclusive
CC(=O)c1cc(NC(=O)c2ccccc2)c(=O)oc1C	Nrf2 ARE act 13µM
COc1cc2oc3ccc(C#Cc4ccc(N)cc4)cc3c(=O)c2cc1OC	Nrf2 block 15µM (no result: p53 reactivator)
CCOC(=O)c1c(C)nc2c(c1-c1ccccc1)C(=O)c1ccccc1-2	Nrf2 block 13µM
CCS(=O)(=O)c1ccc(O)c(NC(=O)CCCC(=O)O)c1	none
CCN(CC)S(=O)(=O)c1nnc(NC(=O)c2ccc(C(C)C)cc2)s1	Nrf2 block inconclusive (no result: BRCA1 expr act, p53 reactivator, IL-2 act)
CCN1/C(=C/c2ccc3cc(C)ccc3[n+]2C)Sc2ccc3sccc3c21	Nrf2 block 18µM
CC(C)(C)OC(=O)NC(Cc1ccccc1)C(=O)NC1COC2CC(n3cc(F)c(=O)[nH]c3=O)OC12 (configuration not stated)	none (no result: BRCA1 expr act, p53 reactivator, Nrf2 ARE act, IL-2 act)
Cc1ccc(NC(=O)NC(=O)CN2CCN(c3ccc(O)cc3)CC2)c(C)c1	Nrf2 block 23µM
CC(=O)c1ccc(NS(=O)(=O)c2ccc(C(C)(C)C)cc2)cc1	Nrf2 block 8.2µM
CS(=O)(=O)N1CCC(n2c(C(F)(F)F)nc3cccnc32)CC1	Nrf2 block inconclusive (no result: BRCA1 expr act, p53 reactivator, IL-2 act)
